GRK2 aptamer HTS: inhibitors of human GRK2 displacing RNA aptamer. P25098. bead flow cytometry, FAM-aptamer displacement from GRK2. inhibition of aptamer binding, % at 10 µM. hit rate 0.59% among 330,000. AID 488847;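 active = inhibition of aptamer binding above 40%, roughly 3 SD of noise, on plates passing a quality check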;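 note: median bead fluorescence of bound FAM aptamer so fluorescent compounds give negative values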
HDAC3 inh: human HDAC3 inhibition | O15379 | recombinant HDAC3, fluorogenic peptide/trypsin coupled, fluorescence | inhibition, % at 8.3 µM | hit rate 0.15% among 320,000; in the data active = inhibition above about 26%, passing the limit was not always enough
Rce1 inhib: inhibitors of yeast Ras-converting enzyme; yeast membranes, quenched prenylated peptide cleavage fluorescence; calls only; hit rate 0.27% among 290,000;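 active = fall in fluorescence gain of 50% or more versus controls, with final raw signal at or below 3038400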;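 note: plate controls were neutral control wells for no effect and wells lacking membranes for full effect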
Target sequence (Q03530 whole entry, looked up): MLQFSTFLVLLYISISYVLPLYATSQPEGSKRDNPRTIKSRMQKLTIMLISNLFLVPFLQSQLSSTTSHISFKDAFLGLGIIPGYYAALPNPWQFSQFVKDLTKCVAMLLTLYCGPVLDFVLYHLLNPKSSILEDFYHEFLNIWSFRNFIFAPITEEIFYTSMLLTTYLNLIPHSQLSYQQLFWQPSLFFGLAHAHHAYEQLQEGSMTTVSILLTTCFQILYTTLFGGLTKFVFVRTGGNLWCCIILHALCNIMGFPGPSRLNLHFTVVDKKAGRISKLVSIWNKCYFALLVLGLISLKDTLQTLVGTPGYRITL
Rtt109 Vps75: blocks Candida albicans Rtt109/Vps75 acetyltransferase activity | Q5AAJ8 | purified Rtt109/Vps75, ThioGlo CoA-SH fluorescence, 4 h | inhibition, % at 34.9 µM | hit rate 0.16% among 330,000 | AID 540336;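 active = inhibition of at least 50% in every replicate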
Efflux pump inh: inhibitors of Candida antifungal efflux pumps expressed in yeast | S. cerevisiae Candida pump triplex, Nile Red efflux | inhibition, % at 10 µM | hit rate 0.44% among 330,000 | AID 485275;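 active = plate passing quality check with inhibition over a set limit, or well fluorescence over plate mean plus 4 SD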;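 note: Nile Red retained in pooled yeast measured as flow cytometry median fluorescence; 0% = buffer negative control and 100% = Enniatin B positive control; higher means more Nile Red kept so more efflux inhibition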
ALR inh: blocks human ALR sulfhydryl oxidase activity; inhibition, % (no concentration beside the values); purified ALR, DTT oxidation, H2O2 HRP-luminol luminescence; AID 485317; hit rate 3.8% among 290,000; P55789;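 active = mean replicate inhibition above about 79%, with every replicate also reaching it, limit read from the data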
Target sequence (P55789 whole entry, looked up): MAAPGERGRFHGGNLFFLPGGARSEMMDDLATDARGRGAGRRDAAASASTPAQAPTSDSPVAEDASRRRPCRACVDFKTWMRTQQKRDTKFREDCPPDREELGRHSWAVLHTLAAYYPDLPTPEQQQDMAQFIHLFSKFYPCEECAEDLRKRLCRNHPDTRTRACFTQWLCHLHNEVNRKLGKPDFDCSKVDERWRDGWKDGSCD
Active calls of the source: *; i = inactive; ? = inconclusive; . = no result given; + = active, no number. In the library only some 4.5% were active in any assay of this set; here they are far more common.

SMILES | GRK2 aptamer HTS | HDAC3 inh | Rce1 inhib | Rtt109 Vps75 | Efflux pump inh | ALR inh
COCc1cc(C)n(CC(=O)NCc2ccccc2)c(=O)c1C#N | 2 | -6 | + | . | 0 | -19
O=C(O)c1cnc(-c2ccccc2)nc1Sc1cccc(Cl)c1 | 0 | -8 | i | 8 | 0 | 96*
Cc1ccsc1CNC1C2CC3CC(C2)CC1C3 (stereo not drawn) | 6 | 1 | i | 3 | 0 | -2
O=C(CN1CCCc2ccccc21)NC(=O)NCc1ccco1 | 0 | 3 | i | 0 | 0 | 48
CC(=O)N1CCN=C1SCc1ccccc1F | 0 | 5 | i | -8 | 0 | 99*
O=C(Nc1nnc(-c2cccnc2)o1)c1cccc([N+](=O)[O-])c1 | 1 | -6 | i | . | 0 | 90*
S=c1[nH]nc(COc2ccc3ccccc3c2)o1 | 0 | 7 | i | 0 | 0 | 30
COC(=O)CCC(C)C1CCC2C3CCC4CC(O)CCC4(C)C3CC(O)C12C (stereo not drawn) | . | . | . | 20 | . | .
CC(C)NC(=O)N(Cc1ccccc1)Cc1cccs1 | 0 | 3 | i | 4 | 0 | -3
CC1CCCCN1c1ccc(N)cc1C(N)=O (stereo not drawn) | 0 | 6 | . | 7 | 0 | 94*
Oc1ccc(Cc2ccc(Cl)cc2)c(O)c1 | 0 | 6 | i | -2 | 0 | 97*
c1ccc(Nc2c(-c3ccco3)nc3ccccn23)cc1 | 0 | -12 | i | 4 | 0 | 98*
CCCN(CC(=O)Nc1ccccc1OC)Cc1c(O)ccc2ccccc12 | 0 | -5 | i | -3 | 0 | 0
O=C(O)COc1ccccc1/C=C1\C(=O)Nc2ccc(Br)cc21 | 0 | 1 | i | -7 | 0 | 98*
CC(=O)Nc1ccc(C(=O)OCC(=O)N2CCN(C(=O)c3ccco3)CC2)cc1 | 0 | 3 | . | 3 | 0 | -1
COc1ccccc1C1=NN(C(=O)c2ccccc2)C(c2ccc(Br)cc2)C1 (stereo not drawn) | 0 | 0 | i | -1 | 0 | -2
Cc1ccc(N2CC(NC(=O)C3CC3)CC2=O)cc1 (stereo not drawn) | 0 | -5 | i | -3 | 0 | 1
CCOc1ncccc1C(=O)OCC(=O)Nc1ccc2c(c1)OCO2 | 0 | 3 | i | . | 0 | -1
CN(C)CCCn1c(SCC(=O)Nc2nc(-c3cccc(Br)c3)cs2)nc2ccccc2c1=O | 0 | 12 | i | 5 | 0 | 99*
CCc1nnc(NC(=O)c2ccc(NS(=O)(=O)c3ccccc3)cc2)s1 | 7 | 4 | + | 1 | 0 | -15
Nc1n[nH]c2cc(=O)n(-c3cccc(C(F)(F)F)c3)nc12 | 0 | 1 | i | . | 0 | 93*
CCCCn1c(N)c(N(CCOC)C(=O)COc2ccc(Cl)cc2)c(=O)[nH]c1=O | 3 | -7 | i | -5 | 0 | -10
O=c1cc(CN2CCN(Cc3ccccc3)CC2)c2ccc(O)c(O)c2o1 | 4 | 0 | i | 8 | 0 | 100*
CCN(CCCNC(=O)COc1cc(=O)n(C)c2ccccc12)c1ccccc1 | 1 | -7 | i | -2 | 0 | 98*
COc1ccc(/C=C2/SC(=S)N(CC(=O)O)C2=O)cc1OCc1ccc(Cl)cc1 | 2 | 8 | i | 6 | 0 | 88*
SMILES | GRK2 aptamer HTS | HDAC3 inh | Rce1 inhib | Rtt109 Vps75 | Efflux pump inh | ALR inh
N#C/C(=C\c1cc(Cl)c(OCc2ccc(Cl)cc2)c(Cl)c1)C(N)=O | 0 | 0 | i | . | 0 | 2
c1ccc(C2Oc3ccccc3C3CC(c4cccs4)=NN32)cc1 (stereo not drawn) | 0 | 6 | i | -5 | 0 | 98*
CCN(CC(=O)Nc1c(F)cccc1F)C(=O)CNC(=O)c1ccc2ccccc2c1 | 0 | 2 | . | 0 | 0 | -5
CCOc1ccc(C2C3=C(CCCC3=O)Nc3ccc4ncccc4c32)cc1 (stereo not drawn) | 0 | -7 | i | 10 | 0 | -22
COc1ccc2nc(SCC(=O)Nc3ccc4[nH]c(=O)[nH]c4c3)[nH]c2c1 | 2 | 7 | . | -11 | 0 | 49
COc1ccc(S(=O)(=O)N2CCC3(CC2)OCCN3S(=O)(=O)c2cccs2)cc1OC | 0 | -1 | i | 10 | 0 | -4
CC(C(N)=O)N1C(=O)NC2(CCCc3ccccc32)C1=O (stereo not drawn) | 3 | -2 | i | 6 | 0 | -5
COC(=O)c1ccc(NC(=O)c2ccc(F)cc2)o1 | 0 | 1 | i | -13 | 0 | 27
Cc1ccccc1-c1csc(N)n1 | . | . | . | 2 | . | .
Cc1nc(N)nc(N/N=C/c2c(F)cccc2Cl)n1 | 2 | 5 | i | -2 | 0 | .
Nc1cc(=O)nc(SCC(=O)Nc2ccccc2Cl)n1-c1ccccc1 | 0 | -3 | i | -1 | 0 | 99*
COc1ccc(CNc2nc3ccccc3n2C(C)C)c(O)c1 | 0 | 9 | i | 1 | 0 | 99*
Cc1c([N+](=O)[O-])cnc(Sc2ccccc2)c1[N+](=O)[O-] | . | -3 | i | -5 | 0 | 99*
CC(C)(C)OC(=O)NCc1n[nH]c(=S)n1C1CC1 | 0 | 1 | i | 2 | 0 | 86*
O=C(NCCN1C(=O)S/C(=C\c2cccs2)C1=O)c1ccco1 | 0 | -1 | i | 5 | 0 | -7
Cc1cccc(-n2c(C)nc3cc(C(=O)N4CCOCC4)ccc32)c1 | 3 | ? | i | -2 | 0 | 0
CCOC(=O)CC(=O)CSCC(=O)Nc1ccc(C)cc1 | 0 | 2 | i | 9 | 0 | 100*
CC(=O)Nc1ccc(-c2csc(NNC(=O)c3ccccc3)n2)cc1 | 4 | 9 | i | -7 | 0 | 100*
COc1cc(/C=C/C(=O)N[C@@H](Cc2c[nH]c3ccccc23)C(=O)O)ccc1O | 2 | 9 | i | 1 | 0 | 86*
CC1=C(C(=O)OCc2ccccc2)C(c2ccc(-c3ccccc3)cc2)NC(=O)N1CCCCCC(=O)O (stereo not drawn) | 1 | 14 | . | 28 | 0 | 2
N#CC1(NC(=O)CN2C(=O)c3ccc([N+](=O)[O-])cc3C2=O)CCCCC1 | 2 | -2 | . | 10 | 0 | -20
Oc1ccc(O)c(-c2cnns2)c1 | 4 | 1 | i | 10 | 0 | 99*
O=C(CCCn1c(=S)[nH]c2cc3c(cc2c1=O)OCO3)N1CCN(c2ncccn2)CC1 | 4 | -3 | i | -3 | 0 | 20
CC(C)(O)C#Cc1ccc(C(=O)NC2CCCCC2)s1 | 2 | 2 | i | 13 | 0 | 97*
COc1ccc(CN2CCN(c3ccc(F)cc3)CC2)c(OC)c1OC | 0 | -1 | i | -5 | 0 | 51
O=C(c1cc(-c2ccccc2)nc2ccccc12)N1CCN(c2ccccn2)CC1 | 0 | 15 | + | 6 | 0 | -10
O=C(Nc1ccccc1Br)c1c(F)cccc1Cl | 2 | -1 | i | 1 | 0 | -3
O=C(COc1cccc(C(F)(F)F)c1)N1CCN(c2ccccc2O)CC1 | 1 | 7 | i | 8 | 0 | 98*

Screening results from PubChem BioAssay.
